# Source: PubChem BioAssay (The Scripps Research Institute Molecular Screening Center)
# The list is not random: actives were taken first. Their share in the collection is about 2.3%.
# M1 antag: blocks human M1 muscarinic receptor; P11229; CHO-K1 hM1, Fluo-8 calcium fluorescence, ACh EC80 antagonist; inhibition, % at 3 µM; 360,000 tested, 1.3% active;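 active = percent inhibition above its own plate's cutoff, namely the mean of that plate's compound wells plus 3 SD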;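 note: peak over basal fluorescence ratio during 140 s after agonist addition; 0% = ACh EC80 plus DMSO and 100% = DMSO alone without agonist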
# Target sequence (P11229 whole entry, looked up): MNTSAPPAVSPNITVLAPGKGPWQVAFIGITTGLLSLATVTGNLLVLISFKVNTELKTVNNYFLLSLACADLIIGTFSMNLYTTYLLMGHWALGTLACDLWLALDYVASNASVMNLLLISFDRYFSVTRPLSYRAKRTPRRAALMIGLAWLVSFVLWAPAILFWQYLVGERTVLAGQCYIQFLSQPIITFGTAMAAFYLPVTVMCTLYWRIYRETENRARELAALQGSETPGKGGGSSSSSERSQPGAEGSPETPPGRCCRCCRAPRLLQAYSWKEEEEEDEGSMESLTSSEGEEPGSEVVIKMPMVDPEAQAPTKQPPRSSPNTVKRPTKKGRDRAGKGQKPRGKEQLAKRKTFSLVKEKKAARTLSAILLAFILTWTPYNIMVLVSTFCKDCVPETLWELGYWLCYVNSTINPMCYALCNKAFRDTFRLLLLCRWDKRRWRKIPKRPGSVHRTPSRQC
# M1 ag: activates human CHRM1 receptor. P11229. CHO-K1 hM1, Fluo-8 calcium fluorescence, agonist mode; 0% DMSO, 100% acetylcholine EC100. activation, % at 3 µM. 360,000 tested, 0.33% active;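 active = activation above the run's mean compound activation plus 3 SD, cut at about 16% in these data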;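 note: peak over basal fluorescence ratio within a 140 s kinetic read after compound addition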
# CHO-K1 Ca ag: counter-screen for M1 agonists: effect in parental CHO-K1 cells. 360,000 tested, 0.48% active. Fluo-8 calcium fluorescence; scaled to maximal ATP response, vehicle zero. activation, % at 3 µM. AID 602248; in the data active = activation above about 15%;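 note: untransfected CHO-K1 host cells lacking M1 receptor as counterscreen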
# M1 PAM: positive allosteric modulators of human M1 muscarinic receptor; P11229; AID 588819; 360,000 tested, 0.088% active; activation, % at 3 µM; CHO-K1 hM1, Fluo-8 calcium fluorescence, ACh EC20; 0% = ACh EC20, 100% = maximal ACh; in the data active = activation above about 19%, passing the limit was not always enough
# CHO-K1 Ca antag: M1 antagonist counterscreen hit in parental CHO-K1 cells; ATP-induced calcium, Fluo-8 fluorescence; inhibition, % at 3 µM; 360,000 tested, 0.6% active;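 active = inhibition above a per-plate cutoff, the plate's mean sample inhibition plus 3 SD, cut at about 24% in these data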;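 note: 0% = DMSO plus EC80 ATP and 100% = DMSO alone without ATP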
# CHO-K1 Ca PAM: counter-screen for M1 PAMs: effect in parental CHO-K1 cells; activation, % at 3 µM; ATP EC20, Fluo-8 calcium fluorescence; 0% at ATP EC20, 100% at ATP max; 360,000 tested, 0.02% active;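 active = activation above the run cutoff, the mean activation of all test compounds plus 3 SD, cut at about 40% in these data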;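 note: peak over basal fluorescence ratio in a 140 s read after ATP addition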
# The depositor's hits bear a star; · = not tested or not shown.
SMILES,M1 antag,M1 ag,CHO-K1 Ca ag,M1 PAM,CHO-K1 Ca antag,CHO-K1 Ca PAM
COCCNc1nc(N)c([N+](=O)[O-])c(NCc2ccccc2)n1,-1.6,-0.8,2.3,8.3,-14.8,-4.5
C=CCN1C(=O)NC(c2ccc(OC)cc2)(C(F)(F)F)S/C1=C(\C#N)c1nnc(N2CCOCC2)n1-c1ccccc1 (stereo unspecified),-8.0,18.7*,2.9,5.2,-10.5,25.0
CN(C)C(CNC(C(=O)Nc1ccc([N+](=O)[O-])cc1Br)c1ccccc1)c1ccccc1 (stereo unspecified),5.6,-6.8,0.4,-3.1,-4.4,-5.7
Cc1c(CCOC(=O)C23CC4(C)CC(C)(CC(C)(C4)C2)C3)sc[n+]1CC(=O)c1ccccc1,32.1*,-8.9,-0.2,-24.3,8.0,-4.0
CCC(CC)C(=O)N(C)c1c(C)nc2c(OCCC3CCCCC3)cccn12,-1.6,-7.4,-0.1,-7.9,-10.8,7.2
COCCCNc1nc(N)c([N+](=O)[O-])c(Nc2ccccc2OC)n1,-17.9,10.5,20.4*,9.7,5.3,10.6
Cc1ccc(C(=O)N[C@@H](Cc2ccccc2)C(=O)N2CCC3(CC2)NCCc2[nH]cnc23)cc1C,47.0*,-6.2,1.1,-20.1,-7.1,0.4
COc1ccccc1C(=O)Nc1nc2ccccc2s1,30.8*,-5.6,1.0,-16.7,-2.6,15.3
Cc1cc2nc3n(c2cc1C)CCCN3,34.3*,-10.6,0.4,-23.3,9.5,-13.0
COC(=O)c1ccsc1NC(=O)CN1CCN(c2ncccn2)CC1,-6.3,2.1,0.3,17.9,25.0*,-21.6
Cn1c(=O)[nH]c2c(nc(-c3ccc(Cl)cc3)n2C)c1=O,-18.7,-1.2,1.8,11.7,28.7*,21.0
CCC1(c2ccccc2)NC(=O)N(CC(=O)N(CC(=O)Nc2ccccc2C(F)(F)F)Cc2ccco2)C1=O (stereo unspecified),-16.8,18.1*,4.4,3.9,-4.1,7.8
CC(=O)Nc1cccc(-c2ccnc3c2CC(C(=O)Nc2ccc(Cl)cc2)O3)c1 (stereo unspecified),-7.3,1.8,3.7,2.6,-4.8,2.2
CCN=C1SC(C(=O)Nc2cccc(Br)c2)CC(=O)N1CC (stereo unspecified),29.9*,-3.2,7.9,-14.9,15.7,-0.6
NC(c1csc(Nc2ncccn2)n1)c1ccccc1Cl (stereo unspecified),-3.4,-1.4,0.1,-2.6,-9.4,1.0
CC(=O)Oc1ccccc1/C=C/c1ccc2ccccc2[n+]1C,54.1*,-8.2,0.2,-29.0,9.2,-20.8
CC(=O)Nc1c(NC(C)C)c2ccccc2oc1=O,-9.8,1.4,3.5,13.7,-18.3,13.6
O=C(Nc1ccccc1N1CCN(C(=O)c2ccccc2)CC1)c1cc(Br)ccc1Cl,14.4,-1.5,0.1,0.4,25.9*,-8.1
CC1(C(=O)NCc2cccnc2)CCN1C(=O)Cc1cccs1 (stereo unspecified),-8.0,-4.3,0.0,5.9,-6.9,11.4
Cc1cc(C)cc(OCC(O)CN2CCC(CN3C(=O)c4cccc5cccc(c45)C3=O)CC2)c1 (stereo unspecified),47.9*,2.4,7.6,-19.9,4.2,-4.1
CCc1nc2ccc(C(=O)N3CCN(C)CC3)cn2c1N(C)CCCc1ccccc1,32.9*,-7.7,1.8,-30.4,-14.3,14.2
Cc1ccc(-c2cnc(C(O)c3cc(C)cc(C)c3)[nH]2)cc1 (stereo unspecified),-6.1,0.1,0.7,3.0,-11.5,23.8
Cc1ccc(S(=O)(=O)N/N=C/c2ccc(OC3CSC3)cc2)cc1,37.0*,29.3*,16.6*,-4.4,17.1,11.2
COc1ccc(CN2CCC(CO)(Cc3cccc(C(F)(F)F)c3)CC2)cc1Cn1cccn1,23.4*,-1.5,7.8,-17.7,-6.6,10.1
CCOC(=O)c1c(-c2ccccc2)nnn1-c1nc(OCC)nc(N2CCCCC2)n1,3.1,-4.2,7.7,-9.5,53.8*,-1.0
SMILES,M1 antag,M1 ag,CHO-K1 Ca ag,M1 PAM,CHO-K1 Ca antag,CHO-K1 Ca PAM
CC(C)(C)c1cc(CCC(=O)N2CCC2)cc(C(C)(C)C)c1O,-10.9,-3.6,0.1,8.4,-13.8,4.5
COc1cccc(C(NC(C)=O)c2nc(-c3cccc(O)c3)cs2)c1 (stereo unspecified),-6.1,1.8,0.8,7.9,-2.3,15.5
CCOc1ccc(Cl)cc1-c1cc(C(=O)NCc2cccc(C(F)(F)F)c2)[nH]n1,6.7,-5.2,0.6,-5.9,-4.9,5.6
O=C(Nc1cccc(Cl)c1)c1ccccc1NC(=O)C1CCCCC1C(=O)O (stereo unspecified),-2.2,-3.3,-0.4,-0.8,-8.0,9.4
CCOC(=O)c1ccc(N2CC(O)=C(c3nc4ccccc4c(=O)[nH]3)C2=N)cc1,2.7,-3.1,1.1,-1.9,24.1*,-6.8
COc1ccc(Br)cc1C(=O)Nc1ccccc1N1CCN(C(=O)c2ccccc2)CC1,-1.9,0.0,-0.3,11.8,2.2,-11.1
CCN1CCCC1CNCc1cccc(OC)c1OCc1ccccc1 (stereo unspecified),24.4,-6.9,0.4,-19.2,-11.2,21.1
COc1cc(C)c(CN2CCC(Oc3ccc(C(=O)N4CCCC4)cc3)CC2)cc1C,-5.6,-4.7,1.4,0.6,-11.3,7.2
CC12CCC=CC1=C(C=O)C1C2CCC2(C)C(O)CCC12 (stereo unspecified),5.8,2.4,2.6,0.5,-6.9,12.3
FC(F)(F)c1cccc(NC(=S)NCc2ccc(Cl)cc2)c1,22.6,1.9,16.9*,-16.1,22.0,8.8
CC(C)Oc1cccc(C(=O)NC(=S)Nc2ccc(N3CCN(C)CC3)cc2)c1,98.9*,-4.0,4.3,-27.4,-7.4,19.1
O=C(NN1C(=O)C2C(c3ccccc3)C=CC(c3ccccc3)C2C1=O)c1cccc(Br)c1 (stereo unspecified),81.4*,-10.6,8.1,-25.0,1.0,18.4
O=C1CC(C(=O)O)C(c2ccccc2)c2ccccc21 (stereo unspecified),-2.1,-3.9,0.2,0.0,3.1,-10.1
C=CCN(C(=O)CN1CCOCC1)c1nc(C)c(-c2ccccc2)s1,-2.9,-4.6,-0.2,1.6,-3.0,-2.1
Cc1ccc(CN2CCC(C)(Oc3cccc(Cl)c3)C2)cc1 (stereo unspecified),14.9,-4.5,0.2,-9.8,-7.7,19.2
CCCCCCN1C[C@H](n2cc(-c3ccc(F)cc3)nn2)[C@@H](O)C[C@@H]1c1ccc(Cl)cc1,-9.5,-4.1,1.0,4.7,-12.1,9.7
O=C(N/N=C/c1ccc(Cl)cc1)c1sccc1OCc1ccc(F)cc1,-10.4,0.1,0.3,7.0,-8.5,29.8
CCc1ccc(C2C(C#N)=C(N)SC(N)=C2C#N)cc1,20.0,17.2*,21.4*,-18.4,-9.6,-4.4
CCCc1ncc(C(O)(c2ccccc2)c2ccc(C)cc2)n1C (stereo unspecified),94.6*,-7.7,2.4,-24.6,-8.6,25.2
COc1ccc(-c2cc(=O)c3ccc(O)cc3o2)cc1,-22.9,0.7,-0.3,24.1*,1.0,10.4
